# Measurements: PubChem BioAssay (NCI)
# The panel holds about 83,000 compounds, 20% with a hit somewhere; the sample as a whole holds those more often.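 Results are percent growth after 48 hours of single-concentration exposure. 100 means growth as in untreated cells, lower positive values show inhibition; negative values down to -100 show cell death.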 Unmarked numbers belong to inactive results. Activity calls are given as the source filed them. Rule for the calls: active = growth percent below 10; inactive = the rest.
# Assays:
# Test in all cases: NCI-60 one-dose screen, 48 h (100 = growth as untreated, 0 = no growth, -100 = all killed)
# DU-145 prostate = settings: 10 µM unless noted
# K-562 leukemia = settings: 10 µM unless noted
# MALME-3M melanoma = settings: 10 µM unless noted
# MDA-MB-231 breast = settings: 10 µM unless noted
# RXF 393 renal = settings: 10 µM unless noted
# SF-268 CNS = settings: 10 µM unless noted
# SF-295 CNS = settings: 10 µM unless noted
# SF-539 CNS = settings: 10 µM unless noted
# UACC-257 melanoma = settings: 10 µM
# M14 melanoma = settings: 10 µM unless noted
# HCT-15 colon = settings: 10 µM unless noted
# HT29 colon = settings: 10 µM unless noted
# SNB-75 CNS = settings: 10 µM unless noted
# SNB-19 CNS = settings: 10 µM unless noted
# U251 CNS = settings: 10 µM unless noted
# PC-3 prostate = settings: 10 µM unless noted
# SK-MEL-5 melanoma = settings: 10 µM unless noted
# UACC-62 melanoma = settings: 10 µM unless noted
# LOX IMVI melanoma = settings: 10 µM unless noted
# SK-MEL-28 melanoma = settings: 10 µM unless noted
Compound,growth (DU-145 prostate),growth (K-562 leukemia),growth (MALME-3M melanoma),growth (MDA-MB-231 breast),growth (RXF 393 renal),growth (SF-268 CNS),growth (SF-295 CNS),growth (SF-539 CNS),growth (UACC-257 melanoma),growth (M14 melanoma),growth (HCT-15 colon),growth (HT29 colon),growth (SNB-75 CNS),growth (SNB-19 CNS),growth (U251 CNS),growth (PC-3 prostate),growth (SK-MEL-5 melanoma),growth (UACC-62 melanoma),growth (LOX IMVI melanoma),growth (SK-MEL-28 melanoma)
COc1cc(-c2noc(C[C@@H](NC(=O)OCc3ccccc3)C(C)C)n2)cc(OC)c1OC,108%,94.4%,94.4%,92.1%,102%,97.5%,105%,102%,98.5%,100%,97.4%,104%,76.3%,89.6%,98.4%,97%,99.3%,88.4%,101%,100%
N#C/C(=C\c1ccc2ccccc2c1)C(=O)Nc1sc2c(c1C#N)CCC2,103%,96.2%,116%,98.1%,107%,103%,95.3%,102%,108%,106%,99%,121%,102%,98.9%,99%,98.1%,98%,–,95.6%,113%
C#C[C@]1(O)CC[C@H]2[C@@H]3CC=C4c5sc(Nc6ccc(OC)nc6)nc5CC[C@]4(C)[C@H]3CC[C@@]21C,24.8%,6.1% (active),55.2%,64.8%,-15.7% (active),45.9%,-29.7% (active),13.9%,89%,59%,-66.4% (active),-4.57% (active),-8.98% (active),50.5%,17.8%,29.9%,52.1%,70.5%,–,68.8%
CCCCSc1nnc(-c2ccc(-c3ccc(Cl)cc3)nc2C)o1,98.2%,90.1%,102%,104%,110%,103%,96.8%,98.1%,106%,104%,92.6%,97.2%,90.3%,97.8%,104%,91.9%,99.3%,84.1%,101%,99.9%
O=C1NC(=O)c2c1c1c3ccccc3ccc1c1[nH]c3ccccc3c21,22.9%,9.34% (active),-15.2% (active),34%,-21.2% (active),5.68% (active),3.01% (active),18.4%,44.1%,15.9%,13.4%,13.4%,-7.05% (active),3.4% (active),11.1%,1.07% (active),-18.1% (active),15.2%,–,18.9%
O=S(=O)(Nc1ccc(I)c(Cl)c1)c1ccc(-c2cnc(C3CC3)o2)cc1,19.5%,9.83% (active),49.4%,44.8%,2.46% (active),59.4%,12.2%,10.9%,69.9%,20.9%,27.8%,8.12% (active),-13% (active),42.7%,31%,20.4%,16.8%,–,36.1%,59.7%
COc1ccc(NC(=O)[C@H](C)NC(=O)OC(C)(C)C)cc1C(=O)Nc1cccc(-c2cc(=O)c3c(OC)c(OC)c(OC)cc3o2)c1,23%,10.6%,-13.2% (active),-46.4% (active),-84.4% (active),34.9%,-11.4% (active),-38.1% (active),-74.4% (active),-52.3% (active),3.87% (active),-10.5% (active),-18.3% (active),16.9%,-34.1% (active),-36.9% (active),-91.1% (active),-40.8% (active),-73.7% (active),0.755% (active)
O=C1c2c(c3c4cccnc4[nH]c3c3ccc4ccccc4c23)C(=O)N1CCN1CCOCC1,59.9%,37.2%,64.4%,86.8%,92.8%,58.7%,51.4%,55.6%,84.1%,47.4%,47.5%,53.3%,68%,55.6%,51.6%,62.1%,43.9%,57.7%,–,92.9%
CC(=O)Nc1ccc(NC(=O)Nc2cccc(-c3nc(-c4ccc(NC(=O)c5cccnc5)cc4Cl)no3)c2)cc1C(F)(F)F,-13.9% (active),-1.38% (active),-84.9% (active),-60.3% (active),-79.5% (active),-33.1% (active),-69.6% (active),-87.6% (active),-43.7% (active),-58.7% (active),25.7%,-41% (active),-64.1% (active),-12.2% (active),-56.1% (active),-61.4% (active),-88.2% (active),-81.6% (active),-91.9% (active),-81.8% (active)
CN1CCN(c2ccc3c(c2)nc(NNC(=O)c2ccncn2)c2cccn23)CC1,27.5%,25.6%,43.9%,36.9%,66.5%,26.6%,0.713% (active),24.2%,42.8%,9.89% (active),25.1%,32.7%,61.9%,35.1%,34%,46.5%,13.7%,22.2%,11.4%,28.3%
O=C1Nc2ccc(Br)cc2/C1=N\c1nnc(-c2ccc(Cl)cc2)o1,73.3%,16.9%,34.1%,75.2%,87.9%,75.2%,75.1%,64.5%,91.6%,51.2%,24.2%,32.5%,46.8%,72%,60.5%,80.1%,77.2%,60.1%,–,70.8%
C#C[C@]1(O)CC[C@H]2[C@@H]3CC=C4c5sc(Nc6cccc(C)n6)nc5CC[C@]4(C)[C@H]3CC[C@@]21C,43.6%,-10.9% (active),5.14% (active),31.9%,-60.4% (active),-7.63% (active),-70.4% (active),-48.8% (active),-34.9% (active),-29.8% (active),15.6%,37.7%,-23.9% (active),18.5%,6.3% (active),-1.41% (active),3.52% (active),-20.9% (active),–,-55% (active)
CC(C)c1nn(-c2ccccc2)c(N2CCCCC2)c1/C=N/NC(N)=S,95.3%,82.9%,104%,107%,75.5%,88%,77.6%,88.7%,106%,113%,70.8%,81.4%,61.6%,92%,97.9%,82.5%,87.5%,92.5%,–,109%
COc1ccc(-c2nc(SCCC(C)C)nc(N/N=C\c3ccc(O)cc3)c2C#N)cc1,59.7%,42.2%,79.3%,54.2%,78%,55.7%,91.6%,35.1%,111%,76.6%,28.2%,107%,77.2%,60.1%,29.4%,72.4%,89.2%,93.9%,–,95%
C#C[C@]1(O)CC[C@H]2[C@@H]3CC=C4c5sc(Nc6cccc(Cl)n6)nc5CC[C@]4(C)[C@H]3CC[C@@]21C,24.5%,3.91% (active),-20.2% (active),9.05% (active),-57.4% (active),-16.5% (active),-70.2% (active),-60.2% (active),-64.3% (active),-22.8% (active),-66.9% (active),3.69% (active),-25% (active),-1.43% (active),4.83% (active),4.35% (active),-90.7% (active),-14.4% (active),–,-59.9% (active)
COc1cc(CNC(=O)Cc2ccccc2[N+](=O)[O-])ccc1OCC(=O)NO,108%,105%,100%,102%,116%,102%,105%,95.9%,105%,101%,105%,110%,95.6%,98.7%,106%,95.9%,103%,92.7%,100%,109%
C#C[C@]1(O)CC[C@H]2[C@@H]3CC=C4c5sc(Nc6nc(C)cc(OC)n6)nc5CC[C@]4(C)[C@H]3CC[C@@]21C,61.4%,14%,24%,56.1%,-34.9% (active),35.8%,-60% (active),-14.8% (active),46.1%,27%,35.3%,60.8%,-10.8% (active),55%,34.2%,27.5%,17.9%,0.98% (active),–,21.1%
COc1cc(CNC(=O)/C=C/c2ccccc2)ccc1OCC(=O)NO,103%,88.9%,84.9%,98.4%,111%,101%,102%,100%,91.5%,100%,101%,104%,85.3%,98.9%,101%,91%,100%,92.3%,91.9%,107%
C=C(C)[C@@H]1CC[C@]2(C(=O)NCCCN(CCC#N)CCC#N)CC[C@]3(C)[C@H](CC[C@@H]4[C@@]5(C)CCC(=O)C(C)(C)[C@@H]5CC[C@]43C)[C@@H]12,109%,88.4%,102%,99.4%,92.9%,99.2%,97.1%,99.7%,105%,101%,96.4%,106%,99.9%,88.9%,97.7%,–,99.1%,88.3%,99.3%,104%
Cc1cc(-c2ccc3nc(N)sc3c2)nc2ccc3[nH]ncc3c12,48.1%,21.1%,33.4%,46.2%,47%,49.5%,29.2%,20.9%,46.4%,19.7%,33.9%,21.1%,-12.7% (active),39.8%,29.3%,–,26.3%,21.9%,43.8%,38.4%
CN1CCN(c2ccc3c(C(N)=O)c(NC(=O)c4ccc(C(C)(C)C)cc4)sc3c2)CC1,87.4%,21.2%,81.6%,90.6%,81.8%,97.6%,79.8%,63.6%,92.7%,90%,16.4%,20.4%,81.6%,76.2%,59.1%,79.2%,89.7%,–,-53.3% (active),90%
CCOC(=O)c1c(NCC(=O)Nc2cccc(Cl)c2)sc2c1CCCC2,93.8%,66%,82.8%,86.5%,87.3%,84.8%,80.1%,92.5%,99.1%,83.2%,66.4%,101%,59.5%,82.7%,63.6%,–,84.5%,61.9%,35.3%,89.5%
CCOP(=O)(OCC)OC[C@]12CCC(C)(C)C[C@H]1C1=CC[C@@H]3[C@@]4(C)C/C(=C\c5cccnc5)[C@H](OP(=O)(OCC)OCC)C(C)(C)[C@@H]4CC[C@@]3(C)[C@]1(C)CC2,30.7%,9.94% (active),19.5%,44.8%,58%,46.1%,26.7%,37%,23.7%,34.6%,14.4%,12%,80.2%,40%,14.7%,–,-61.3% (active),25.5%,22%,34.5%
C#C[C@]1(O)CC[C@H]2[C@@H]3CC=C4c5sc(Nc6ccncc6)nc5CC[C@]4(C)[C@H]3CC[C@@]21C,21%,2.23% (active),-71.1% (active),21.7%,-62.9% (active),-15.9% (active),-70.8% (active),-61.1% (active),-44.3% (active),-49.7% (active),-71.4% (active),-4.61% (active),-49.4% (active),-36.8% (active),1.97% (active),1.86% (active),-83.9% (active),–,–,-55.1% (active)
O=C(CN1CCN(c2cc(=O)n(-c3ccccc3)c3ccccc23)CC1)Nc1ccc([N+](=O)[O-])cc1,99.8%,71.4%,83.9%,77.2%,68.7%,89.7%,103%,91.7%,90.3%,99%,95.1%,105%,88%,87.1%,93.9%,84.7%,74.1%,–,89.3%,101%
CCn1c2ccc(/C=N/OCCCN(C)C)cc2c2cc(/C=N/OCCCN(C)C)ccc21,17.1%,-17.5% (active),-88.3% (active),-9.87% (active),-73.3% (active),79.1%,-66.5% (active),-80.4% (active),-67.1% (active),-84.4% (active),-13% (active),-58.8% (active),82.8%,59.3%,-30.9% (active),–,-95.6% (active),10.6%,-91.8% (active),-33.8% (active)
CCOC(=O)Nc1ccc(-c2nc(-c3cccc(O)c3)c(-c3ccnc(Br)c3)[nH]2)cc1,57.7%,12.5%,32.4%,39.3%,-9.56% (active),39.9%,-14% (active),38.2%,38.7%,35.1%,30.7%,34.3%,14.7%,44.7%,29.6%,4.92% (active),23.6%,–,14.5%,46.9%
O=C1c2c(c3c4cccnc4[nH]c3c3ccc4ccccc4c23)C(=O)N1CCN1CCNCC1,74.8%,-35.5% (active),92.3%,89.9%,75.5%,78.3%,84.2%,73.8%,106%,64.4%,3.44% (active),57.9%,84%,76.3%,56.2%,–,91.7%,–,–,108%
